Measurements from PubChem BioAssay AID492999 (Johns Hopkins Ion Channel Center, 2010).
The whole screen tested about 1,700 compounds, of which about 1,100 (65%) were called active.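 Rule for the calls: active = duplicate-averaged calcium response above the buffer-only control mean plus 5 SD of those controls; inactive = the rest.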 So high a share suggests a set chosen from earlier hits. Not all results are given here.

assay: increase of M3R-evoked calcium signal – cell-based, validation screen, HEK293 M3R/RGS4, calcium flux, RGS4 inhibitor project (AID 492999); conditions: HEK293 M3R/RGS4, carbachol calcium Fluo-4 fluorescence, at 10 µM, carbachol added at its EC20; stronger effect = higher value, 0 = buffer wells, 100 = carbachol control;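 for calcium response: integrated fluorescence ratio F max minus min over baseline F0; higher response in RGS4-induced cells means RGS4 inhibition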

Row | SMILES | calcium response
1 | COc1ccc(/C(O)=C2/C(=O)C(=O)N(c3nc(C)c(C)s3)C2c2ccco2)cc1 (configuration not stated) | inactive
2 | Cc1ccc(C)c(Cn2nnc3c(=O)[nH]c(C(=O)Nc4ccc(F)cc4)nc32)c1 | 56.5% (active)
3 | O=C(/C=C/c1ccc(Cl)c([N+](=O)[O-])c1)c1ccc(O)cc1 | 22% (active)
4 | Oc1ccc(-c2[nH]ncc2-c2nc3ccccc3s2)c(O)c1 | 12% (active)
5 | O=C(COC(=O)c1cccc(Br)c1)Nc1cccc2c1C(=O)c1ccccc1C2=O | inactive
6 | O=[N+]([O-])c1c(NCCO)cc(Sc2nc3ccccc3s2)c2nonc12 | inactive
7 | COC(=O)Cn1cc(/C=C/[N+](=O)[O-])c2ccccc21 | 33.5% (active)
8 | Cc1cc(-c2n[nH]c(=S)n2/N=C/C(Br)=C/c2ccccc2)n[nH]1 | 18% (active)
9 | CCn1c(O)c(N=NC2=NC(=O)CS2)c2cc(C)ccc21 | inactive
10 | Nc1ccccc1SC(C[N+](=O)[O-])c1ccccc1 (configuration not stated) | 38.5% (active)
11 | Brc1ccc(-c2csc(N/N=C/c3cccnc3)n2)cc1 | 7.5% (active)
12 | COc1ccc(/C=C/C(=O)c2ccc(OC)cc2O)cc1 | inactive
13 | Cc1ccc(/C=C2\CCn3c2nc2cc(C(=O)O)ccc2c3=O)c(C)c1 | 52% (active)
14 | O=[N+]([O-])/C=C/c1ccc2c(ccn2Cc2ccccc2)c1 | 56.5% (active)
15 | Cc1nn2c(=O)cc(COC(=O)c3ccc(NC(=O)C(C)(C)C)cc3)nc2s1 | inactive
16 | Cc1cc(C)nc(S/C=C/C(=O)c2ccccc2)n1 | 19.5% (active)
17 | C=CCSc1nc2c(c(=O)[nH]1)C(C(C)C)C(C#N)=C(N)O2 (configuration not stated) | 26% (active)
18 | CCOC(=O)C1CCN(C(c2cc3cc(C)cc(C)c3[nH]c2=O)c2nnnn2C2CCCCC2)CC1 (configuration not stated) | 18% (active)
19 | Cc1ccc(NC(=O)c2c(NC(=O)CCC(=O)O)sc3c2CCCCC3)cc1 | inactive
20 | Cc1ccc(SC(CC(=O)c2ccc(C(C)(C)C)cc2)C(=O)O)cc1 (configuration not stated) | inactive
21 | C[C@H](NC(=O)c1nc[nH]c1C(=O)NCC(=O)OC(C)(C)C)c1ccccc1 | 13% (active)
22 | O=S(=O)(Nc1nccs1)c1ccc2c(c1)OCCO2 | inactive
23 | O=C(O)c1ccc2c(c1)C(=O)N(c1ccc(/C=C/C(=O)c3ccccc3)cc1)C2=O | 93% (active)
24 | O=C(O)C(c1ccccc1)N1C(=O)/C(=C\c2ccc(-c3cccc(Cl)c3)o2)SC1=S (configuration not stated) | 13.5% (active)
25 | CC(C)Cc1nc(Nc2ccc(S(=O)(=O)N3CCCC3)cc2)c2nnn(Cc3ccccc3)c2n1 | inactive
26 | Cc1ccsc1/C=N/n1c(=S)[nH]nc(C)c1=O | 22.5% (active)
27 | COCCCNC(=S)N(CCN(C)C)Cc1cc2cc3c(cc2[nH]c1=O)OCCO3 | inactive
